{
  "source": "paper PMC13494018",
  "binders": {"B1": {"name": "d1r8_design_ppi_296_dldesign_0_cycle1_af2pred (protein)", "chain": "SAAAKAAAEAAKQRVDGLAQMAIASPALLPHMEAMAKRAAAAVAALDPALGAEVEKYAKEQMAKAKAAVAAAAAAA"}, "B2": {"name": "d1r8_design_ppi_454_dldesign_0_cycle1_af2pred (protein)", "chain": "AAEAQARAEKAEKLMREAVELVKADPTPEAVKEAEKLIAEAAKLATGSAEKHAAANAARALRTRGPEAAEVQAKLFVEMIKT"}, "B3": {"name": "d1r8_design_ppi_356_dldesign_0_cycle1_af2pred (protein)", "chain": "VLEAVSAALSLAEEAAELDPRAGHALLTYANAVWNPATLEKGRKTAREKAKEFKKRAEEEDGERARKAAELLEKAIEEAEKLLKEA"}, "B4": {"name": "d1r8_design_ppi_443_dldesign_0_cycle0_af2pred (protein)", "chain": "SAAAALLARTAAAIVAQTRALVGDAKAAEAQALADAAVAAAKAGDYAKAGALLTELLKLAAEARREKAAAEAAAAA"}, "B5": {"name": "d1r8_design_ppi_393_dldesign_0_cycle1_af2pred (protein)", "chain": "EREELAERLEKAARLLEEGAASDSPGLLAARAWAAANVAPPEWAARLREVSRAALANVEEGRKLAKELAEELRKEAERLRKEL"}, "B6": {"name": "d1r8_design_ppi_534_dldesign_0_cycle1_af2pred (protein)", "chain": "AAALAAEAAALAQEALANIAEADALAKKADPEIGKIYEEAARHFMRGVSLAQRGDLERAKKEIEEGKKLFEKAKELEKKKKEKE"}, "B7": {"name": "d1r8_design_ppi_587_dldesign_0_cycle0_af2pred (protein)", "chain": "SEYRREAEELRERVERIEKRMREAKTAEEAREVLREAQRVAAEAARLAVQAAADGADQEVLDEINEVLSRALEVAREASRKARELE"}, "B8": {"name": "d1r8_design_ppi_373_dldesign_0_cycle1_af2pred (protein)", "chain": "SEELIKNLLLAASKALAGVESAPEAIKAAEEAAKDPRLKEDAEKAKKLIKAAIKATPEEAAKLLKKAAKLLNDALRKYTS"}, "B9": {"name": "d1r8_design_ppi_566_dldesign_0_cycle1_af2pred (protein)", "chain": "MTPEEAREMGERIREAAKRSVEEAVKAIEEAKEKLSPELKPLADRAIELAKRSPEAGANLATTALHIEALS"}, "B10": {"name": "d1r8_design_ppi_401_dldesign_0_cycle1_af2pred (protein)", "chain": "MEKVEKAKKGLEQATELAKAMVPEKAEEFEKIRKEGVEEAKKAAGDPEKAAEILAKARNEILRNGIKAAMAAAKAAA"}, "B11": {"name": "d1r8_design_ppi_364_dldesign_0_cycle0_af2pred (protein)", "chain": "DLERAAEEAERLAEETLARAAAGEITLEELAEAHRRIGELIERVAASGELAERVARRASRLMNQALTALA"}, "B12": {"name": "d1r8_design_ppi_443_dldesign_0_cycle1_af2pred (protein)", "chain": "SPAAALLARTAAAIAAQTVREVGPARAAELQALADAATAAAEAGDFTTAGELLEELLRLAAEARAEKAAAERAAAA"}, "B13": {"name": "d1r8_design_ppi_543_dldesign_0_cycle0_af2pred (protein)", "chain": "AAAQTAHAQAVLDTLIALALRKAAEDPAAARAALESAKLVAEGVKATGDAATGAAAQAKVDAAGAEVAAAAA"}, "B14": {"name": "d1r8_design_ppi_364_dldesign_0_cycle1_af2pred (protein)", "chain": "ALEEAAREARELADETLAAAKAGTINLEELAARFNEAGRLIREVEALGELAEEVGRYVSRKFNEALTALL"}, "B15": {"name": "d1r8_design_ppi_373_dldesign_0_cycle0_af2pred (protein)", "chain": "DQETTGNLVLAAAKANAGVEEADKAIEAAEKAAKDPKLKEKAEEAKKLIEEAKKATPEEAKKLLKEAAKLVNEALRAYSA"}, "B16": {"name": "d1r8_design_ppi_321_dldesign_0_cycle0_af2pred (protein)", "chain": "SAEENKKRLIAAAEAAFKNFSAEAERLEAEGKKEEAAKVYEQLAELLEQMRESAKATAGEEGAKEIEKLLEEAKKKLEEVK"}, "B17": {"name": "d1r8_design_ppi_467_dldesign_0_cycle1_af2pred (protein)", "chain": "AEAEAAVASLVEFVKAILDAAATQDPRLAPAAEEALALMEAGDFDEAARLFLAAGAAAGPAAAALARAAANAMRLAAEAAAAI"}, "B18": {"name": "d1r8_design_ppi_588_dldesign_0_cycle1_af2pred (protein)", "chain": "AAEDKALAAAMAAEAEKVIAEAAKQTPAEANKLAATFAEKAFALAKEHPGAAAALNAAAFKVLTGAMKAIQAQSA"}, "B19": {"name": "d1r8_design_ppi_314_dldesign_0_cycle1_af2pred (protein)", "chain": "ALEEAKKAAEEAKAAAAEARAYFDAAGLTGAGNGFYNNTKKRAEELLKEAEEGSEEEAKKARKELERLKETAEKMLEVAKGVYAAAQA"}},
  "target": "CD276, Q5ZPR3",
  "sequence (Q5ZPR3 whole entry)": "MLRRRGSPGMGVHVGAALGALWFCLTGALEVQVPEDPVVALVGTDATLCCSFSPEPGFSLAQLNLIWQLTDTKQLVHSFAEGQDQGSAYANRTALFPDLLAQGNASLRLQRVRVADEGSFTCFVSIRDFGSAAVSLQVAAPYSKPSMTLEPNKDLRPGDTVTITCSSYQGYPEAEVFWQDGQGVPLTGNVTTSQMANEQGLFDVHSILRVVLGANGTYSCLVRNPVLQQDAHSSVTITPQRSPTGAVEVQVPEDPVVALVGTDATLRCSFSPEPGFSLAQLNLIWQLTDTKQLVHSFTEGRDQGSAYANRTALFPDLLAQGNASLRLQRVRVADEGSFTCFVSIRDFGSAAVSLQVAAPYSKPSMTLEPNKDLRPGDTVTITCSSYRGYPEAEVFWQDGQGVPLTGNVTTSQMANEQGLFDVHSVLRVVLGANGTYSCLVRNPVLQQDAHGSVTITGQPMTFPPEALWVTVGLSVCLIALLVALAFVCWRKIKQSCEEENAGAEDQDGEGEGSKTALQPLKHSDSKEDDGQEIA",
  "note": "Unmarked numbers belong to inactive results. The rule behind the calls is not given here.",
  "data": [
    {"binder": "B1", "values": [
      {"measurement": "binding in a display sort", "result": "not found"}
    ]},
    {"binder": "B2", "values": [
      {"measurement": "binding in a display sort", "result": "not found"}
    ]},
    {"binder": "B3", "values": [
      {"measurement": "binding in a display sort", "result": "not found"}
    ]},
    {"binder": "B4", "values": [
      {"measurement": "binding in a display sort", "result": "not found"}
    ]},
    {"binder": "B5", "values": [
      {"measurement": "binding in a display sort", "result": "not found"}
    ]},
    {"binder": "B6", "values": [
      {"measurement": "binding in a display sort", "result": "not found"}
    ]},
    {"binder": "B7", "values": [
      {"measurement": "binding in a display sort", "result": "not found"}
    ]},
    {"binder": "B8", "values": [
      {"measurement": "binding in a display sort", "result": "not found"}
    ]},
    {"binder": "B9", "values": [
      {"measurement": "binding in a display sort", "result": "not found"}
    ]},
    {"binder": "B10", "values": [
      {"measurement": "binding in a display sort", "result": "binds (active)"}
    ]},
    {"binder": "B11", "values": [
      {"measurement": "binding in a display sort", "result": "not found"}
    ]},
    {"binder": "B12", "values": [
      {"measurement": "binding in a display sort", "result": "not found"}
    ]},
    {"binder": "B13", "values": [
      {"measurement": "binding in a display sort", "result": "not found"}
    ]},
    {"binder": "B14", "values": [
      {"measurement": "binding in a display sort", "result": "not found"}
    ]},
    {"binder": "B15", "values": [
      {"measurement": "binding in a display sort", "result": "not found"}
    ]},
    {"binder": "B16", "values": [
      {"measurement": "binding in a display sort", "result": "not found"}
    ]},
    {"binder": "B17", "values": [
      {"measurement": "binding in a display sort", "result": "not found"}
    ]},
    {"binder": "B18", "values": [
      {"measurement": "binding in a display sort", "result": "not found"}
    ]},
    {"binder": "B19", "values": [
      {"measurement": "binding in a display sort", "result": "not found"}
    ]}
  ]
}
